# Data taken from PMC7862700, “An all-to-all approach to the identification of sequence-specific readers for epigenetic DNA modifications on cytosine”.
# Legend:
# Assay in all cases: DAPPL (digital affinity profiling via proximity ligation, sequencing); 10 mM Tris-HCl pH 7.5, 50 mM NaCl, 1 mM DTT, 4% glycerol, room temperature, 30 min; GST-TFs on glutathione beads, 16-mer random dsDNA library, 0.1% formaldehyde crosslink after washing; high values mean tight binding
# FLI1 = target: T1, FLI1 (Homo sapiens, UniProt Q01543 1-452); conditions: protein: recombinant; tags: N-terminal GST; dsDNA, one strand shown
# T1 sequence: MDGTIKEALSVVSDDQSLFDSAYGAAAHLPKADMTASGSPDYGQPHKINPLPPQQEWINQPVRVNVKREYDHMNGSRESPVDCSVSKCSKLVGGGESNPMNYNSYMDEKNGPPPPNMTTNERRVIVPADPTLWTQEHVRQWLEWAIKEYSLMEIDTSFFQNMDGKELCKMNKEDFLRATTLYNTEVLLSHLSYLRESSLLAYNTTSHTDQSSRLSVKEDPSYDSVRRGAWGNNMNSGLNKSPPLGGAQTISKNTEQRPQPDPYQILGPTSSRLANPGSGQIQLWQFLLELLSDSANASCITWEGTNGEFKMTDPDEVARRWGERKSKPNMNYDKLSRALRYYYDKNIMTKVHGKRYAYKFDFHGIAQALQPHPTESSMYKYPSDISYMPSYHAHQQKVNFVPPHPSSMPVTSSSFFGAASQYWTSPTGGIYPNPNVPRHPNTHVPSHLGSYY
# How it was run: (§1)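 Beads coated with glutathione captured GST-fused human transcription factors that had been expressed in yeast, and the factors were then given DNA barcodes and pooled with a tag-only sample. The pools were incubated with 200 nmole of a random double-stranded 16-mer DNA library in Tris/NaCl/DTT/glycerol buffer for 30 min at room temperature, washed, crosslinked with 0.1% formaldehyde and proximity-ligated with BsaI/T4 ligase at 37 °C for 1 h. PCR amplification and Illumina NextSeq500 sequencing came last. Binding signal is each hexamer's read frequency for a factor divided by its frequency for the tag-only sample.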
# ELK1 = target: T2, ELK1 (Homo sapiens, UniProt P19419 1-428); conditions: protein: recombinant; tags: N-terminal GST; dsDNA, one strand shown
# T2 sequence: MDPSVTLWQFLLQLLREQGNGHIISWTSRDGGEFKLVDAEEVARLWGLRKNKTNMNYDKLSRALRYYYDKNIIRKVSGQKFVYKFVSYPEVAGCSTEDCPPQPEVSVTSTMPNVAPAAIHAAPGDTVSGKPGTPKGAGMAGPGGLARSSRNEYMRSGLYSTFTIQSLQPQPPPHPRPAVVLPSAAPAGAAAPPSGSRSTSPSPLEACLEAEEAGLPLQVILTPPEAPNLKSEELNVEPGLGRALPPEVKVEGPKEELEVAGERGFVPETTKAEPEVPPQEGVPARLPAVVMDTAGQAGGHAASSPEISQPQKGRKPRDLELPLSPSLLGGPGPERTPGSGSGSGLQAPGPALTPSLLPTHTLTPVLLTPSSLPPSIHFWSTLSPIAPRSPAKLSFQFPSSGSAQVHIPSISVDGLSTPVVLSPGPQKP
# How it was run: as §1
# GABPA = target: T3, GABPA (Homo sapiens, UniProt Q06546 1-454); conditions: protein: recombinant; tags: N-terminal GST; dsDNA, one strand shown
# T3 sequence: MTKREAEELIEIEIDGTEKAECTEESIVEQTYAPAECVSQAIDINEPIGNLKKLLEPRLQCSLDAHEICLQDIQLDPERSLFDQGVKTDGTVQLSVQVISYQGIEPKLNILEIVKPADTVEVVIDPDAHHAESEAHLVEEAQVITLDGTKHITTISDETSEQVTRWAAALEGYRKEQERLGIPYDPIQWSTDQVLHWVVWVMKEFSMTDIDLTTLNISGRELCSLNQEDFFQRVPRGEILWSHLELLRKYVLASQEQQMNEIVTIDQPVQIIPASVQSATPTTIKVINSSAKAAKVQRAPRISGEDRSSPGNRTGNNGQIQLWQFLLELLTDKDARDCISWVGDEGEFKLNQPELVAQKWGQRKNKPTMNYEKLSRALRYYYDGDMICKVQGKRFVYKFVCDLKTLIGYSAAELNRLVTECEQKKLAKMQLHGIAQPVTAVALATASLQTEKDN
# How it was run: as §1
# ERG = target: T4, ERG (Homo sapiens, UniProt P11308 1-479); conditions: protein: recombinant; tags: N-terminal GST; dsDNA, one strand shown
# T4 sequence: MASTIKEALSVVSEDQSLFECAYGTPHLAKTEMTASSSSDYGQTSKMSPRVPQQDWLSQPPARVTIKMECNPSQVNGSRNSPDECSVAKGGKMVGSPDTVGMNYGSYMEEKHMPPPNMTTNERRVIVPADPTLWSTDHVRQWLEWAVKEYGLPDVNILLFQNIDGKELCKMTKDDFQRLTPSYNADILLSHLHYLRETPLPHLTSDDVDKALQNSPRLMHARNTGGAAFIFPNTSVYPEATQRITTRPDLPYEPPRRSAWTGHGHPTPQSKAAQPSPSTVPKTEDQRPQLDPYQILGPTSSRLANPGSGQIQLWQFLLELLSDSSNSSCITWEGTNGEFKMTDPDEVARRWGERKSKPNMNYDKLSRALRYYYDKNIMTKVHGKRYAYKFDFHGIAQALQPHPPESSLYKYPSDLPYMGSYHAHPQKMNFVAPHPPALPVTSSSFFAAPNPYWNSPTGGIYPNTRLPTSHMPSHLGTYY
# How it was run: as §1
# ELF1 = ELF1 (Homo sapiens, UniProt P32519 1-619); conditions: protein: recombinant; tags: N-terminal GST; dsDNA, one strand shown
# Chain of ELF1 (P32519 whole entry): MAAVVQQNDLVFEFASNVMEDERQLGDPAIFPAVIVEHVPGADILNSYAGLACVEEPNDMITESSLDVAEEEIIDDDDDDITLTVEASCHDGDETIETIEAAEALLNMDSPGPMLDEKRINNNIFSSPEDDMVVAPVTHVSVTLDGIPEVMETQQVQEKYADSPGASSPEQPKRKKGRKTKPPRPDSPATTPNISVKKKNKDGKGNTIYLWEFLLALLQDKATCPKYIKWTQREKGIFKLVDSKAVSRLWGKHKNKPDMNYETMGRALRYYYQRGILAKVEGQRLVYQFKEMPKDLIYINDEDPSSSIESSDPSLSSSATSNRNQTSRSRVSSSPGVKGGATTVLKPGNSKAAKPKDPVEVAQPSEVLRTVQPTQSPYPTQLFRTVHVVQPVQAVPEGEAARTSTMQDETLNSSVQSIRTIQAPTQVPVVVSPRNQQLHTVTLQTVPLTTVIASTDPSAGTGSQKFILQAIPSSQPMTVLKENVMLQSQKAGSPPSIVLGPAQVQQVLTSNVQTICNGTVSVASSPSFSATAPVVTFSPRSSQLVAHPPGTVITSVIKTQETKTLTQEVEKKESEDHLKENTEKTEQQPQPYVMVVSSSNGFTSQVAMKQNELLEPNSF
# How it was run: as §1
# EHF = target: T5, EHF (Homo sapiens, UniProt Q9NZC4 1-300); conditions: protein: recombinant; tags: N-terminal GST; dsDNA, one strand shown
# T5 sequence: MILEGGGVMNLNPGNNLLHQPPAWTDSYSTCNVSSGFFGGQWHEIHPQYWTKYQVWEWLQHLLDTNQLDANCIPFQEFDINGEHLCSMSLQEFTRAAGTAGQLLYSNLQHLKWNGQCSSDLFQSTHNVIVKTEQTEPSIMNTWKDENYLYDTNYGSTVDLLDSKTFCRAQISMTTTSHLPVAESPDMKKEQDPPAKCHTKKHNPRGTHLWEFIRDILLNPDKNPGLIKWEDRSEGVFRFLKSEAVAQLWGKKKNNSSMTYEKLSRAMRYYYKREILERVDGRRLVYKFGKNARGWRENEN
# How it was run: as §1
# SPI1 = SPI1 (Homo sapiens, UniProt P17947 1-270); conditions: protein: recombinant; tags: N-terminal GST; dsDNA, one strand shown
# How it was run: as §1
# SPIB = SPIB (Homo sapiens, UniProt Q01892 1-262); conditions: protein: recombinant; tags: N-terminal GST; dsDNA, one strand shown
# Chain of SPIB (Q01892 whole entry): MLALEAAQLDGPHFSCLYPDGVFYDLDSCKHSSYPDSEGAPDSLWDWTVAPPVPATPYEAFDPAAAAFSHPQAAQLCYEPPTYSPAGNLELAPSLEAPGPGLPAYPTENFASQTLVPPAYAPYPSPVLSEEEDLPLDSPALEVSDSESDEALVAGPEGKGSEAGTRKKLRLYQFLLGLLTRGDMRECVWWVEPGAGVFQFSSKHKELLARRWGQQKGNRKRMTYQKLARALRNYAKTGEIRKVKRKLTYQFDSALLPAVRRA
# How it was run: as §1
# ELK3 = target: T6, ELK3 (Homo sapiens, UniProt P41970 1-407); conditions: protein: recombinant; tags: N-terminal GST; dsDNA, one strand shown
# T6 sequence: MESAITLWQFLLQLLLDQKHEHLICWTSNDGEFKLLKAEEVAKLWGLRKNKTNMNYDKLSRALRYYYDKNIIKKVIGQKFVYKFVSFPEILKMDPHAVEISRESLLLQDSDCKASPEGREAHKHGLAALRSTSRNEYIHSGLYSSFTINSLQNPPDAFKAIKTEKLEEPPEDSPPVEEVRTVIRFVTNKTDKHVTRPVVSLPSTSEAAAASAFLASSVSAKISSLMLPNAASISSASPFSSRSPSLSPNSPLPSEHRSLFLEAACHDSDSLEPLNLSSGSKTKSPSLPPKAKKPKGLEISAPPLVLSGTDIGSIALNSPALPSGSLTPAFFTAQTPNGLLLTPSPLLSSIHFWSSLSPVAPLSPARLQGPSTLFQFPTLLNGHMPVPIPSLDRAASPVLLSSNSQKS
# How it was run: as §1
# FEV = target: T7, FEV (Homo sapiens, UniProt Q99581 1-238); conditions: protein: recombinant; tags: N-terminal GST; dsDNA, one strand shown
# T7 sequence: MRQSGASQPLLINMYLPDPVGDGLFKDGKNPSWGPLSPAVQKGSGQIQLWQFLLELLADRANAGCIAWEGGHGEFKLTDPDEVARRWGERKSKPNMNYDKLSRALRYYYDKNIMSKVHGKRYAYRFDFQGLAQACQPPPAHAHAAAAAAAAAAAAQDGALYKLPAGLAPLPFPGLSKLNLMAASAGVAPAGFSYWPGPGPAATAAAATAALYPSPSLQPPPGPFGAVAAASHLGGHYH
# How it was run: as §1
# ETV5 = ETV5 (Homo sapiens, UniProt P41161 1-510); conditions: protein: recombinant; tags: N-terminal GST; dsDNA, one strand shown
# Chain of ETV5 (P41161 whole entry): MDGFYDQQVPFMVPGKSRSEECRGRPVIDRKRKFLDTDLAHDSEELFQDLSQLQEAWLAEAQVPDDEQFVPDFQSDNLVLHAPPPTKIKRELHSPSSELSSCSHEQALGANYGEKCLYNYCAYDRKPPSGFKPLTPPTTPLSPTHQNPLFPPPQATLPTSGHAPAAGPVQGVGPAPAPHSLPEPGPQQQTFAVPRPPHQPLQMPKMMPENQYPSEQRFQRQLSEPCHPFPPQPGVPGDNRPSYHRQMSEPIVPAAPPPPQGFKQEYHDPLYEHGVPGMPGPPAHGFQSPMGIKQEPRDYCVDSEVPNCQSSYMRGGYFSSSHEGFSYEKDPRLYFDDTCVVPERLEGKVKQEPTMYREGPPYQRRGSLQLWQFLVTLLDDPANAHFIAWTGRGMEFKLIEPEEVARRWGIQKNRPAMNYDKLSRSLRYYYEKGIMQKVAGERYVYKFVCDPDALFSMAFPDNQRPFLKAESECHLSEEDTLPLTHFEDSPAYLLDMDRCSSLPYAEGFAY
# How it was run: as §1
# HSF1 = HSF1 (Homo sapiens, UniProt Q00613 1-529); conditions: protein: recombinant; tags: N-terminal GST; chain copies: 3; dsDNA, one strand shown
# Chain of HSF1 (Q00613 whole entry): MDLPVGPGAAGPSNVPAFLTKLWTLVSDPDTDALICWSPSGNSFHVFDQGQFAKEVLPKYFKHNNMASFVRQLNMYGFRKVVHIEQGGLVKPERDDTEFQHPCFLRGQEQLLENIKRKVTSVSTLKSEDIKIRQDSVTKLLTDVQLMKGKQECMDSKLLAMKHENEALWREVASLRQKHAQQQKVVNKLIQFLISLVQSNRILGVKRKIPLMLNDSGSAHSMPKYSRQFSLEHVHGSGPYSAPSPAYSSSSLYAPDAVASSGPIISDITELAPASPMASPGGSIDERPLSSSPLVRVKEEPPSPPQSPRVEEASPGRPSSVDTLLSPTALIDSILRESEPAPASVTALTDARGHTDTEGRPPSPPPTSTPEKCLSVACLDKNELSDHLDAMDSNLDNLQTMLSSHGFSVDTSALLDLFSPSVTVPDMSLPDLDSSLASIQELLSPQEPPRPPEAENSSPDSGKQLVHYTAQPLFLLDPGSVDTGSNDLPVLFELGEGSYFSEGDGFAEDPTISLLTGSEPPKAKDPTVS
# How it was run: as §1
# SPIC = target: T8, SPIC (Homo sapiens, UniProt Q8N5J4 1-248); conditions: protein: recombinant; tags: N-terminal GST; dsDNA, one strand shown
# T8 sequence: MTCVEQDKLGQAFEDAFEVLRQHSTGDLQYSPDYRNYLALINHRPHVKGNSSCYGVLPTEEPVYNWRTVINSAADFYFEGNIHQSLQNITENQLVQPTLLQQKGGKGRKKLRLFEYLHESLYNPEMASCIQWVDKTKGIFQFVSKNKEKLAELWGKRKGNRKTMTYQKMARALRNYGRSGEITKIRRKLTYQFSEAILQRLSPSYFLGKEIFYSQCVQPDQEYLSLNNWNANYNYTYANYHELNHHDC
# How it was run: as §1
# ELF4 = ELF4 (Homo sapiens, UniProt Q99607 1-663); conditions: protein: recombinant; tags: N-terminal GST; dsDNA, one strand shown
# Chain of ELF4 (Q99607 whole entry): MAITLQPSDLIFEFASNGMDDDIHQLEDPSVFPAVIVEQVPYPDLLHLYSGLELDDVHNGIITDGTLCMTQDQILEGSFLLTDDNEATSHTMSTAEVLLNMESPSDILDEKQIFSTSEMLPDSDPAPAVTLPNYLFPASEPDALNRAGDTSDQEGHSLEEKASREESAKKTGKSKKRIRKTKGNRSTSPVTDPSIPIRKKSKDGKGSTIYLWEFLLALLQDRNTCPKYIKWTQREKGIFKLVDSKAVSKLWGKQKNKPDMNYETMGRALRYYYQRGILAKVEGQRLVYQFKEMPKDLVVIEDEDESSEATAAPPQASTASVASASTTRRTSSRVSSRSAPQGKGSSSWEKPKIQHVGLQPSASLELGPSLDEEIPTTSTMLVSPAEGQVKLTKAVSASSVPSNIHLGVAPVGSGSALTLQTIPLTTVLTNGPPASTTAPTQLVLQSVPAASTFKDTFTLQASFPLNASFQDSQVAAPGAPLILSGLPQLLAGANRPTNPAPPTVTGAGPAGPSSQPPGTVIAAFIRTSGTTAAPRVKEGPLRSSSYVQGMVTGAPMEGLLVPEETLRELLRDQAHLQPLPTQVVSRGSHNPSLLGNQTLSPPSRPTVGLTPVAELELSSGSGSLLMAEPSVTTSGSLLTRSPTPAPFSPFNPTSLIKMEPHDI
# How it was run: as §1
# ELK4 = target: T9, ELK4 (Homo sapiens, UniProt P28324-2 1-405); conditions: protein: recombinant; tags: N-terminal GST; dsDNA, one strand shown
# T9 sequence: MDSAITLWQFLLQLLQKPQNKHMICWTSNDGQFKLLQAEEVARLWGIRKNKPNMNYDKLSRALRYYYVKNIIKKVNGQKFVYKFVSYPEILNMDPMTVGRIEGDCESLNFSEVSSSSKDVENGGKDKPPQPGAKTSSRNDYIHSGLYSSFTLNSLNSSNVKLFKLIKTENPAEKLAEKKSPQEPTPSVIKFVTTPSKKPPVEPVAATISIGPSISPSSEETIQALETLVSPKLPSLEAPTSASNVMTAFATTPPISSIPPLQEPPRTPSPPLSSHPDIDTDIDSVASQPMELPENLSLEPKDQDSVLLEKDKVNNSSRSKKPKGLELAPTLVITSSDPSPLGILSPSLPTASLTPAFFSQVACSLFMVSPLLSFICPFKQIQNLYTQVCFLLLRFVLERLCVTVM
# How it was run: as §1
# ETV2 = target: T10, ETV2 (Homo sapiens, UniProt O00321 1-342); conditions: protein: recombinant; tags: N-terminal GST; dsDNA, one strand shown
# T10 sequence: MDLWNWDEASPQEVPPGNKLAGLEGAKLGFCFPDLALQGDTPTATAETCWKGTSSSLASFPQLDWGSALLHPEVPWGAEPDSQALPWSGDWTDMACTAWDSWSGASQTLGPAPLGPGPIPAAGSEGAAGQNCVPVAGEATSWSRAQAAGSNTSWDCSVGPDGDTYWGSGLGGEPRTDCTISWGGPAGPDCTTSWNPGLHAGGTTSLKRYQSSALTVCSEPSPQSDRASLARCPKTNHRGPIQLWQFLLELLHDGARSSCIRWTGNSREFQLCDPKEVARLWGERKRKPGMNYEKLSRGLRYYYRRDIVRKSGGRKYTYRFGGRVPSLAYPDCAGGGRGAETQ
# How it was run: as §1
# ELF3 = target: T11, ELF3 (Homo sapiens, UniProt P78545 1-371); conditions: protein: recombinant; tags: N-terminal GST; dsDNA, one strand shown
# T11 sequence: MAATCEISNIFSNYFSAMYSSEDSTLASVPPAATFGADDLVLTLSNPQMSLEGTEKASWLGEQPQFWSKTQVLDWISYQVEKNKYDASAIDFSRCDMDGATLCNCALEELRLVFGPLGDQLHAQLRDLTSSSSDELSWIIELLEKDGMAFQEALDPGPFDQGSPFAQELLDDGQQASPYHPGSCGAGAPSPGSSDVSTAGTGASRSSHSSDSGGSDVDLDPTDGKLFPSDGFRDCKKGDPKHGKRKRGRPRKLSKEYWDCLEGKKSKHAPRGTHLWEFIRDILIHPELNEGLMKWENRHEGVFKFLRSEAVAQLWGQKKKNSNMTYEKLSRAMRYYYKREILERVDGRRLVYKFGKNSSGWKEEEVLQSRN
# How it was run: as §1
# CRX = CRX (Homo sapiens, UniProt O43186 1-299); conditions: protein: recombinant; tags: N-terminal GST; dsDNA, one strand shown
# Chain of CRX (O43186 whole entry): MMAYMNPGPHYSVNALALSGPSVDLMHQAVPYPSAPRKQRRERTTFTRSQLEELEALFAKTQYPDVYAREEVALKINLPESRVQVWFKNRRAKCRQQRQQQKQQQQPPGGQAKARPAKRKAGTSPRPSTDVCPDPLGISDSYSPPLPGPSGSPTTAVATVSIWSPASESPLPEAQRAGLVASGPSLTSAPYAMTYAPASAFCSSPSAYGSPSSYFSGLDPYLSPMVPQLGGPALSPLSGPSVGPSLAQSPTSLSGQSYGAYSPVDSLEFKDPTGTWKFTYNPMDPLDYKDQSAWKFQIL
# How it was run: as §1
# ETV1 = ETV1 (Homo sapiens, UniProt P50549 1-477); conditions: protein: recombinant; tags: N-terminal GST; dsDNA, one strand shown
# Chain of ETV1 (P50549 whole entry): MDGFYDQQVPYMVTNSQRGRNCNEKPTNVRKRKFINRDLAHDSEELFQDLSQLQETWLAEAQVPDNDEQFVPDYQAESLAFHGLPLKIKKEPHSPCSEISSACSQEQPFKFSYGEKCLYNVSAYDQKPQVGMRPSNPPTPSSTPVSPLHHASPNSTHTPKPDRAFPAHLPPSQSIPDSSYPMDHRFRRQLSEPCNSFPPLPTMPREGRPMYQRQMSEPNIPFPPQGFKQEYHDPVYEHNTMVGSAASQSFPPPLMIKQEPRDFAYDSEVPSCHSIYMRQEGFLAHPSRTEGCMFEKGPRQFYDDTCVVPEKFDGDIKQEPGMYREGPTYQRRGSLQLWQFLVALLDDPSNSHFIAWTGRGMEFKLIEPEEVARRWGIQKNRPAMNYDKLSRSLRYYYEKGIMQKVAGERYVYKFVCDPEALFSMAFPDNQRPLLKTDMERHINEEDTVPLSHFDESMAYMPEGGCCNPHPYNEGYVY
# How it was run: as §1
sequence,measurement,setting,value
TATGGA,binding signal,FLI1,"1.07 fold enrichment (6-mer frequency, TF over GST control)"
same,binding signal,ELK1,"1.13 fold enrichment (6-mer frequency, TF over GST control)"
same,binding signal,GABPA,"1.09 fold enrichment (6-mer frequency, TF over GST control)"
same,binding signal,ERG,"1.15 fold enrichment (6-mer frequency, TF over GST control)"
same,binding signal,ELF1,"1.06 fold enrichment (6-mer frequency, TF over GST control)"
same,binding signal,EHF,"1.26 fold enrichment (6-mer frequency, TF over GST control)"
same,binding signal,SPI1,"1.07 fold enrichment (6-mer frequency, TF over GST control)"
same,binding signal,SPIB,"1.17 fold enrichment (6-mer frequency, TF over GST control)"
same,binding signal,ELK3,"1.12 fold enrichment (6-mer frequency, TF over GST control)"
same,binding signal,FEV,"1.05 fold enrichment (6-mer frequency, TF over GST control)"
same,binding signal,ETV5,"1.12 fold enrichment (6-mer frequency, TF over GST control)"
same,binding signal,HSF1,"1.33 fold enrichment (6-mer frequency, TF over GST control)"
same,binding signal,SPIC,"1.14 fold enrichment (6-mer frequency, TF over GST control)"
same,binding signal,ELF4,"1.07 fold enrichment (6-mer frequency, TF over GST control)"
same,binding signal,ELK4,"1 fold enrichment (6-mer frequency, TF over GST control)"
same,binding signal,ETV2,"1.25 fold enrichment (6-mer frequency, TF over GST control)"
same,binding signal,ELF3,"1.15 fold enrichment (6-mer frequency, TF over GST control)"
same,binding signal,CRX,"1.4 fold enrichment (6-mer frequency, TF over GST control)"
same,binding signal,ETV1,"1.12 fold enrichment (6-mer frequency, TF over GST control)"
